From PubChem BioAssay (NCI) come the findings set out here.

Holding throughout (assay): NCI-60 one-dose screen, 48 h (100 = growth as untreated, 0 = no growth, -100 = all killed)
The test system of test [1] is BT-549 breast. The settings on record: 10 µM unless noted.
Test [2] deals with MDA-MB-435 melanoma. The settings on record: 10 µM unless noted.
Test [3] concerns SW-620 colon. The settings on record: 10 µM unless noted.
Test [4] deals with MCF7 breast. The settings on record: 10 µM.
Test [5] concerns HCT-116 colon. The conditions noted are these: 10 µM unless noted.
Test [6] concerns HCC-2998 colon. The conditions noted are these: 10 µM unless noted.
Test [7] deals with KM12 colon. The settings on record: 10 µM unless noted.

About 83,000 compounds went through this panel and 20% of them were active in at least one assay; those are over-represented in the sample as a whole.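 The test compound was applied at a single concentration to cells in 96-well plates for 48 hours, and percent growth was recorded.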 Values without a mark were called inactive. The source made the active and inactive calls. Rule for the calls: active = growth percent below 10; inactive = the rest.

For the compound `C=C1C(=O)O[C@H]2[C@H]1CC/C(COC(=O)/C=C\C(=O)O)=C\CC[C@@]1(C)O[C@@H]21`, the growth is 103% in test [1]; 107% in test [2]; 105% in test [3]; 94.3% in test [4]; 109% in test [5]; 104% in test [6]. In test [7], the growth is 106%.

Consider `COc1cc(C2CC(c3ccc(Nc4nc(NCCO)nc(N5CCOCC5)n4)cc3)=NN2c2cc(Cl)cc(Cl)c2)cc(OC)c1OC` (configuration not stated), for which the growth in test [1] was 75.3%; in test [2] it was 49.6%; in test [3] it was 81.6%; in test [4], 15.3%; in test [5], 33.1%; in test [6] it was 63.4%. Moreover, the growth in test [7] was 37.6%.

On to `O=C1NC(=S)NC(=O)C1=Cc1cn(Cc2cn(Cc3cccc4ccccc34)nn2)c2ccccc12`, for which the growth is 101% in test [1]; 94.8% in test [2]; 93.4% in test [3]; 95.4% in test [4]; 106% in test [5]; 100% in test [6]. In addition, the growth in test [7] was 97.2%.

Regarding `O=Cc1c(OCc2cnnn2CC(=O)Nc2ccc(Cl)cc2)ccc2ccccc12`, the growth in test [1] was 90.4%; in test [2], 104%; in test [3], 99.2%; in test [4] it was 81.5%; in test [5], 104%; in test [6], 111%. The growth in test [7] was 101%.

Turning to `CC(=Nc1ccccc1)C1=C(O)C(Cc2ccc(F)cc2)NC1=O` (configuration not stated), the growth in test [1] was 36.8%; in test [2], -53.7% (active); in test [3], 27.4%; in test [4], 16.3%; in test [5] it was 27.5%; in test [6] it was 60.4%. Further, the growth in test [7] was 24.5%.

On to `COc1cccc(C(=O)Cn2cc(/C=C(\C#N)S(=O)(=O)c3ccccc3)c3ccccc32)c1`, for which the growth in test [1] was 103%; in test [2], 113%; in test [3] it was 95.5%; in test [4], 94.5%; in test [5], 83.9%; in test [6] it was 91%. Moreover, in test [7], the growth is 107%.

For the compound `N[C@@H](CC/[N+]([O-])=N/O)C(=O)O`, the growth in test [1] is 95.2%; in test [2], 98.4%; in test [3], 104%; in test [4], 93.7%; in test [5], 99.1%; in test [6], 112%. Also, in test [7], the growth is 104%.

`O=[N+]([O-])c1cc2c(ccc3occc32)o1`: the growth in test [1] is 22%; in test [2], -75.1% (active); in test [3], 27.6%; in test [4], 9.95% (active); in test [5], 7.94% (active); in test [6], 10.9%. For the same compound, in test [7], the growth was 28.6%.

In the case of `CCOC(=O)C1(Cc2ccccc2)CCN(Cc2cccc(OC)c2O)CC1`, the growth was 50.4% in test [1]; 20.1% in test [2]; 20.9% in test [3]; 13.9% in test [4]; 21% in test [5]; 11.9% in test [6]. The growth in test [7] is 22.2%.

Consider `COc1cc(C(=O)NN=C2c3ccccc3-c3ccccc32)cc(OC)c1OC`, for which the growth in test [1] is 43.3%; in test [2] it was -22.6% (active); in test [3] it was 19.5%; in test [4], 11.9%; in test [5] it was 20.4%; in test [6], 77.9%. In test [7], the growth is 29.3%.

As to `O=C(/C=C/c1ccccc1)c1ccc(Nc2nc(NCCO)nc(Nc3ccc(Cl)cc3)n2)cc1`, the growth in test [1] is 84.4%; in test [2], 77.2%; in test [3], 18.7%; in test [4], 9.88% (active); in test [5] it was 27.5%; in test [6] it was 62.5%. Also, in test [7], the growth is 28.2%.

Consider `O=NN(C(=O)NC1CCC(C(=O)O)CC1)C1CCC(C(=O)O)CC1` (configuration not stated), for which the growth in test [1] is 125%; in test [2], 106%; in test [3], 105%; in test [4] it was 93%; in test [5], 104%; in test [6] it was 104%. For the same compound, the growth in test [7] is 108%.

As for `CCOC(=O)c1sc(-c2ccc(OS(=O)(=O)C[C@]34CCC(CC3=O)C4(C)C)c(C=O)c2)nc1C`, the growth in test [1] was -13.5% (active); in test [2] it was 7.61% (active); in test [3], 10.5%; in test [4], 2% (active); in test [5] it was 5.89% (active); in test [6], 66.4%. The growth in test [7] is 7.78% (active).

For the compound `CN(O)c1nc(N(C)O)nc(N2CCOCC2)n1`, the growth was 60.5% in test [1]; 42.5% in test [2]; 52.4% in test [3]; 15.9% in test [4]; 12.2% in test [5]; 40.5% in test [6]. Also, the growth in test [7] is 45.8%.

As for `COC(=O)c1c2c(c(C)[n+]([O-])c1C)C(=O)C=C(NCc1ccccc1)C2=O`, the growth in test [1] was -67.5% (active); in test [2], -89.6% (active); in test [3], -27.9% (active); in test [4] it was -62.1% (active); in test [5], -12.6% (active); in test [6], -34.5% (active). For the same compound, in test [7], the growth was -10.5% (active).

`O=C1C(Cl)=C(NCc2ccco2)C(=O)c2ccccc21`: the growth was 103% in test [1]; -38.4% (active) in test [2]; 99.7% in test [3]; 22% in test [4]; 80.5% in test [5]; 97.9% in test [6]. Moreover, the growth in test [7] is 62.6%.

Consider `Cn1c(=O)n(C)c2cc(CNCCNc3ccnc4cc(Cl)ccc34)ccc21`, for which the growth in test [1] is 90.8%; in test [2], 38.7%; in test [3] it was 23.1%; in test [4], 74.2%; in test [5], 28.1%; in test [6] it was 27.4%. Also, the growth in test [7] was 54.5%.

Turning to `CCC(C)(C)C(=O)O[C@H]1C[C@@H](C)C=C2C=C[C@H](C)[C@H](CC[C@@H]3CC=CC(=O)O3)[C@H]21`, the growth was 95.9% in test [1]; 60.3% in test [2]; 17.7% in test [3]; 36.8% in test [4]; -5.88% (active) in test [5]; 88.8% in test [6]. The growth in test [7] is 87.5%.

Take `COc1ccc(C2c3ccc4ccccc4c3Oc3ncn(CCCn4ccnc4)c(=N)c32)cc1OC` (configuration not stated): the growth in test [1] was 69.9%; in test [2], 64.5%; in test [3] it was 64.4%; in test [4], 51.8%; in test [5], 28.8%; in test [6] it was 73.3%. Moreover, the growth in test [7] is 84.2%.

On to `Cc1nn(-c2nc3ccccc3[nH]2)c2c1C(c1ccc(OCC(N)=O)cc1)CC(=O)N2` (configuration not stated), for which the growth in test [1] is 105%; in test [2], 98.8%; in test [3] it was 88.7%; in test [4] it was 96%; in test [5], 101%; in test [6] it was 122%. For the same compound, the growth in test [7] is 109%.

Consider `CC(C)CCOc1ccc(-c2n[nH]c(C(F)(F)F)c2-c2cncc(C#N)c2)c(O)c1`, for which the growth is 6.56% (active) in test [1]; 7.91% (active) in test [2]; 14.3% in test [3]; 2.95% (active) in test [4]; 2.41% (active) in test [5]; 16.2% in test [6]. In addition, the growth in test [7] is 7.94% (active).

As to `Cc1ccc(S(=O)c2ccc([N+](=O)[O-])c3nonc23)cc1` (configuration not stated), the growth is 95.4% in test [1]; 106% in test [2]; 29% in test [3]; 92.9% in test [4]; 68.9% in test [5]; 116% in test [6]. Moreover, the growth in test [7] is 109%.

As for `COc1ccc(C2=Nn3c(NN)nnc3SC2)cc1`, the growth in test [1] is 108%; in test [2] it was 103%; in test [3], 112%; in test [4], 91.4%; in test [5] it was 112%; in test [6] it was 111%. Further, the growth in test [7] was 101%.

Take `CNCCNc1nc2ccccc2c2c(=O)c3cccc(C)c3sc12`: the growth in test [1] was 76.4%; in test [2], 6.07% (active); in test [3] it was -62.4% (active); in test [4], -66.1% (active); in test [5], -91.4% (active); in test [6], -43.2% (active). Besides, in test [7], the growth was -29.9% (active).

With `COc1ccc(Br)c(/C=C2\SC(=Nc3ccc(O)cc3)NC2=O)c1`, the growth was 83.5% in test [1]; 87.2% in test [2]; 104% in test [3]; 70.4% in test [4]; 98.7% in test [5]; 109% in test [6]. In test [7], the growth was 84.2%.

With `CCCCC1CCc2cccc3c(SCC(=O)N(C)c4ccc(Cl)cc4)cc[n+]1c23` (configuration not stated), the growth is 115% in test [1]; 103% in test [2]; 106% in test [3]; 99.1% in test [4]; 102% in test [5]; 114% in test [6]. Moreover, the growth in test [7] is 108%.
